# According to PubChem BioAssay (Tox21):
# Unmarked numbers belong to inactive results. Results filed as inconclusive are left out. A call without a number means that no potency is given here. Activity calls are given as the source filed them. Unless noted, the call rests on the fitted dose curve; in most records, active means well fitted curve in the direction sought with a large enough effect in the repeat runs; inconclusive means weak or mixed curves; inactive means no such curve, though single readings can be large; an effect the other way counts as inactive or inconclusive.
# Columns and labels:
# [1] = A CellTox Green Cytotoxicity Assay to monitor cytotoxicity in HepG2 cells - 8 hour (AID 1224890); further: nearly all actives have a fitted effect of over 45% in size; further: potency means the concentration at half of the fitted maximal effect
# How it was run: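 HepG2 cells, 600/well, preincubated 5 h with CellTox Green dye, then exposed to Tox21 compounds in DMSO at 37 C for up to 40 h. Dead-cell DNA fluorescence read at the indicated time point.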
# [2] = qHTS assay to identify small molecule antagonists of the androgen receptor (AR) signaling pathway using the MDA cell line in the presence of 0.5 nM R1881 - cell viability counter screen (AID 1259242); further: nearly all actives have a fitted effect of over 45% in size; further: potency means the concentration at half of the fitted maximal effect
# How it was run: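 MDA-kb2 cells (MMTV-luciferase, AR/GR responsive) were treated with compounds plus 0.5 nM R1881 (final) for 16 hr at 37C, 0% CO2. Viability was then read in the same wells as live-cell protease fluorescence (CellTiter-Fluor, 30 min).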
# [3] = biological target: Estrogen receptor (Homo sapiens) (UniProt P03372); assay: qHTS assay to identify small molecule antagonists of the estrogen receptor alpha (ER-alpha) signaling pathway using the BG1 cell line in the presence of 0.1 nM 17-beta-estradiol (AID 1259244); further: nearly all actives have a fitted effect of over 50% in size; further: potency means the concentration at half of the fitted maximal effect
# How it was run: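 VM7Luc4E2 cells (endogenous full-length ER-alpha, 4×ERE-luciferase), kept 5 days in phenol red-free, charcoal-stripped FBS medium; 4,000 cells/well. Compounds added with 0.1 nM (final) 17beta-estradiol, 22 hr at 37C; luminescence read with ONE-Glo after 30 min.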
# [4] = qHTS assay to identify small molecule phospholipidosis (PLD) inducers (AID 1259344; active means well fitted curve in the direction sought with a large enough effect; an effect the other way counts as inactive or inconclusive)
# How it was run: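 Fluorescent phospholipid staining (LipidTOX Red) measured by automated microscopy in fixed HepG2 cells after 24 h treatment; nuclei counterstained with Hoechst 33342; amiodarone as reference inducer.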
# [5] = qHTS assay to identify small molecule HDAC inhibitors - cell viability counter screen (AID 1259365); further: series mostly up to about 92 µM; nearly all actives have a fitted effect of over 50% in size
# How it was run: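 CellTiter-Glo luminescence (30 min, room temperature) reported viability after a 2 h compound exposure at 37 C. Cells: wild-type HCT-116, 1,500 per well, seeded the night before.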
# [6] = qHTS assay to identify small molecule agonists of the sonic hedgehog signaling (Shh) pathway - cell viability counter screen (AID 1259366); further: nearly all actives have a fitted effect of over 50% in size; further: potency means the concentration at half of the fitted maximal effect
# How it was run: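 Cytotoxicity counter screen: CellTiter-Fluor reagent added after 23 h compound exposure, then 1 h at 37C and fluorescence read. Cells were 3T3 Gli1-Luc, seeded 2,000 per well and dosed 4 h post-plating.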
# [7] = qHTS assay to identify small molecule antagonists of the sonic hedgehog signaling (Shh) pathway - cell viability counter screen (AID 1259367); further: nearly all actives have a fitted effect of over 55% in size
# How it was run: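 Using CellTiter-Fluor, viability of Gli1-Luc reporter 3T3 cells is read by fluorescence in the wells used for the Shh luciferase assay. Treatment lasts 23 hr with conditioned medium, then reagent 1 hr at 37C.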
# [8] = qHTS assay to identify small molecule antagonists of the estrogen receptor alpha (ER-alpha) signaling pathway using the BG1 cell line in the presence of 0.1 nM 17-beta-estradiol - cell viability counter screen (AID 1259241); further: nearly all actives have a fitted effect of over 40% in size
# How it was run: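 Cytotoxicity counter-screen: live-cell protease activity measured by fluorescence (30 min reagent step) in the same wells. Cells were VM7Luc4E2 with endogenous ER-alpha and ERE-driven luciferase, treated 22 hr at 37C alongside 0.1 nM 17beta-estradiol final.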
# [9] = qHTS assay to identify small molecule HDAC inhibitors (AID 1259364); further: nearly all actives have a fitted effect of over 45% in size; further: potency means the concentration at half of the fitted maximal effect; on activity change, negative = inhibition: top concentration of the series differs between compounds
# How it was run: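 Wild-type HCT-116 cells, plated overnight at 37 C, exposed to compounds 2 hr at 37 C; luminogenic HDAC-Glo substrate then added 30 min at room temperature. Luminescence reports relative endogenous class I/II HDAC activity.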
# [10] = biological target: Androgen receptor (Homo sapiens) (UniProt P10275); assay: qHTS assay to identify small molecule antagonists of the androgen receptor (AR) signaling pathway using the MDA cell line in the presence of 0.5 nM R1881 (AID 1259243); further: nearly all actives have a fitted effect of over 50% in size
# How it was run: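 MDA-kb2 cells (MMTV-luciferase, responsive to AR and GR) at 3,000/well, rested 5 h at 37C, 0% CO2, then given compounds plus 0.5 nM R1881 (final) for 16 hr. Luciferase read with ONE-Glo after 30 min at room temperature.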
# Sequence of Estrogen receptor (Homo sapiens) (P03372 whole entry, looked up): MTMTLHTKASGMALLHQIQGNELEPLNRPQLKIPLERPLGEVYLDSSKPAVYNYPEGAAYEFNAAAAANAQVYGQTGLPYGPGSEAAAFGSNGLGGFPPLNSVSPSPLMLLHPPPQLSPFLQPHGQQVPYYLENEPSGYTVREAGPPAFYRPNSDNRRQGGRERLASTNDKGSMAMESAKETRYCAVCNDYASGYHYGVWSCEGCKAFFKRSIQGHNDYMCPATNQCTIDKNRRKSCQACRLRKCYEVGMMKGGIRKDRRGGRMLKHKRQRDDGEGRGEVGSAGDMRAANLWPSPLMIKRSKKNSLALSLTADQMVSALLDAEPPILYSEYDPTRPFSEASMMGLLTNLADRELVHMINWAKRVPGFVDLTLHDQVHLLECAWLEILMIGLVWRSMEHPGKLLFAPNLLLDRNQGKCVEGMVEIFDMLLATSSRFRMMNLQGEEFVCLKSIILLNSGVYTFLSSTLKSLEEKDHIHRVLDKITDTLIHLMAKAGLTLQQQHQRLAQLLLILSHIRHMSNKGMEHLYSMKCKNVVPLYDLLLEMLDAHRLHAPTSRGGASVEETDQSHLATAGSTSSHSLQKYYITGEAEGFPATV
# Sequence of Androgen receptor (Homo sapiens) (P10275 whole entry, looked up): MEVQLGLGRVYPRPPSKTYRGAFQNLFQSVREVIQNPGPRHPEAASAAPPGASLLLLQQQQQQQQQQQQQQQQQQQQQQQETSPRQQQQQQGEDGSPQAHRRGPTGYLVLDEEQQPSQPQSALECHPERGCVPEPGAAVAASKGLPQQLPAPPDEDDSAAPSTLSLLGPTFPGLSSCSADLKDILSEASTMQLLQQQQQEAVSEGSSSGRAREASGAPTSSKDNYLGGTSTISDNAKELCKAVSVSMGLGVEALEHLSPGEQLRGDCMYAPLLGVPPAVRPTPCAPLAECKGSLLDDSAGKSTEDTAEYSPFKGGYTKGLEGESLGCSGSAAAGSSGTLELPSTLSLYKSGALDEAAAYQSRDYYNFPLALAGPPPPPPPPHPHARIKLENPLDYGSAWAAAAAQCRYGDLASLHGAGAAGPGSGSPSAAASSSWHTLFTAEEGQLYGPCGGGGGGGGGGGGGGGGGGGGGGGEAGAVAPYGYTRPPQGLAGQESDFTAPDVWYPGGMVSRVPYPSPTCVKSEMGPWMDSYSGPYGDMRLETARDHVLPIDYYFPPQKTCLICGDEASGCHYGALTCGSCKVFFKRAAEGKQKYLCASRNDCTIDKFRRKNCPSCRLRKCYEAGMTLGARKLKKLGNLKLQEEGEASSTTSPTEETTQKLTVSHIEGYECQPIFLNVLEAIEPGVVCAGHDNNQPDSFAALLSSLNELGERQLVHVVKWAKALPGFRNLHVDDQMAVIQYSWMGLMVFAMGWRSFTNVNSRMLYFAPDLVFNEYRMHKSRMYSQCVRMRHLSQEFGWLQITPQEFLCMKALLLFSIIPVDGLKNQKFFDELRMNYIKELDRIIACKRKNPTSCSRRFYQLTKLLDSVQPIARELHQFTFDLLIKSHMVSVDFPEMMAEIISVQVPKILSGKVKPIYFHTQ
smiles,measurement,setting,value
CC(=O)CC(c1ccc([N+](=O)[O-])cc1)c1c(O)c2ccccc2oc1=O (stereo not drawn),Potency,[1],inactive
same,Potency,[2],inactive
same,Potency,[3],inactive
same,outcome,[4],inactive
same,Potency,[5],inactive
same,Potency,[6],inactive
same,Potency,[7],inactive
CC(C)C(OC(=O)c1ccccc1)C(C)(C)COC(=O)c1ccccc1 (stereo not drawn),Potency,[1],inactive
same,Potency,[8],inactive
same,Potency,[5],inactive
same,Potency,[6],inactive
same,Potency,[7],inactive
Cc1cc2nc3ccc(=[N+](C)C)cc-3sc2cc1N,Potency,[1],inactive
same,Potency,[2],2.66 µM (active)
same,Potency,[3],26.6 µM (active)
same,PLD induction,[4],-3.22% [at 0.306 µM]
same,Potency,[9],10.6 µM (active)
same,Potency,[6],9.44 µM (active)
same,Potency,[7],inactive
CCCC1C(CC)=CC(CC)=CN1c1ccccc1 (stereo not drawn),Potency,[1],inactive
same,Potency,[8],inactive
same,Potency,[9],inactive
same,Potency,[5],inactive
same,Potency,[6],inactive
same,Potency,[7],inactive
CC1CN(c2cc3c(cc2F)c(=O)c(C(=O)O)cn3-c2ccc(F)cc2F)CCN1 (stereo not drawn),cytotoxicity increase,[1],-0.506% [at 6.97 µM]
same,"viability change, negative = cytotoxic",[2],6.65% [at 8.39 µM]
same,"activity change, negative = inhibition",[3],-1% [at 8.39 µM]
same,outcome,[4],inactive
same,"activity change, negative = inhibition",[9],-3.12% [at 8.39 µM]
same,"activity change, negative = cytotoxicity",[5],-1.14% [at 8.39 µM]
same,"viability change, negative = cytotoxic",[6],-8.68% [at 8.39 µM]
same,"viability change, negative = cytotoxic",[7],5.63% [at 8.39 µM]
Cc1cc(O)c(C(C)C)cc1Cl,Potency,[1],43.6 µM (active)
same,Potency,[2],inactive
same,Potency,[3],inactive
same,outcome,[4],inactive
same,Potency,[9],inactive
same,Potency,[5],inactive
same,Potency,[6],inactive
same,Potency,[7],inactive
CC(=O)N(c1onc(C)c1C)S(=O)(=O)c1ccc(N)cc1,Potency,[1],inactive
same,Potency,[8],inactive
same,Potency,[3],inactive
same,Potency,[9],inactive
same,Potency,[5],inactive
same,Potency,[6],inactive
same,Potency,[7],inactive
COc1cc2c(N3CCN(C(=O)Nc4ccc(OC(C)C)cc4)CC3)ncnc2cc1OCCCN1CCCCC1,Potency,[1],inactive
same,Potency,[8],inactive
same,Potency,[3],inactive
same,Potency,[9],inactive
same,Potency,[5],inactive
CCC(C)=O,Potency,[1],inactive
same,Potency,[8],inactive
same,Potency,[5],inactive
same,Potency,[6],inactive
same,Potency,[7],inactive
CN(C)C(=O)Nc1ccc(Oc2ccc(Cl)cc2)cc1,Potency,[1],inactive
same,Potency,[8],inactive
same,Potency,[9],inactive
same,Potency,[6],inactive
same,Potency,[7],inactive
CCOC(=O)[C@@H](C)Oc1ccc(Oc2nc3ccc(Cl)cc3o2)cc1,Potency,[1],inactive
same,Potency,[2],inactive
same,Potency,[10],inactive
same,Potency,[5],inactive
same,Potency,[6],inactive
same,Potency,[7],inactive
CCOC(=O)CC(=O)C(=O)OCC,Potency,[1],inactive
same,Potency,[8],inactive
same,Potency,[9],inactive
same,Potency,[5],inactive
same,Potency,[6],inactive
same,Potency,[7],inactive
C=CC(=O)NCOCC(C)C,Potency,[1],inactive
same,Potency,[8],inactive
same,Potency,[9],inactive
same,Potency,[5],inactive
same,Potency,[6],inactive
same,Potency,[7],inactive
C=CC(=C)CCCC(C)(C)OC(C)=O,Potency,[1],inactive
same,Potency,[2],inactive
same,Potency,[10],inactive
same,Potency,[9],inactive
same,Potency,[5],inactive
same,Potency,[6],inactive
same,Potency,[7],inactive
OCC1CC=CCC1 (stereo not drawn),Potency,[1],inactive
same,Potency,[8],inactive
same,Potency,[3],inactive
same,Potency,[5],inactive
same,Potency,[6],inactive
